The text below walks through data of PubChem BioAssay (NCI).

This is part of a sample that, as a whole, favours compounds with a hit. Of some 83,000 tested, about 20% had one in any assay.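 Activity criterion: percent growth below 10, measured after cells in 96-well plates were exposed to a single compound concentration for 48 hours.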 Unmarked numbers belong to inactive results. Calls of active or inactive are those of the source.

For this test, the system named is OVCAR-4 ovarian. Description: NCI-60 one-dose screen, 48 h (100 = growth as untreated, 0 = no growth, -100 = all killed). The settings on record: 10 µM unless noted.
As for `CCC(=O)Nc1ccc(-c2nc(-c3cccc(O)c3)c(-c3ccnc(Br)c3)[nH]2)cc1`, the growth was 51.1%.

For the molecule `NC(=O)c1c(NC(=O)c2cccc(OC(F)(F)F)c2)sc2c1CCC(=O)C2`, the growth was 13.8%.

Regarding `COc1cc(C2=NN(C(C)=O)C(c3ccc(N4CCOCC4)cc3)C2)cc(OC)c1OC` (configuration not stated), the growth is 107%.

Take `CCC(=O)Nc1cc(Nc2cc(NC3CC3)n3ncc(C#N)c3n2)ccc1C`: the growth is 17.1%.

Regarding `O=C(CSc1ccc(-c2nc3ccccc3[nH]2)cn1)N1CCN(c2ccccc2F)CC1`, the growth was 24.2%.

In the case of `NCCN1CCN(c2nc(-c3ccccc3)nc3nc(-c4ccccc4)oc23)CC1`, the growth is -59.7% (active).

Regarding `CCN(CC)Cc1c(-c2cccc(OC(F)(F)F)c2)[nH]c2ccc(N3CCCC3)cc2c1=O`, the growth is 101%.

Take `C#C[C@]1(O)CC[C@H]2[C@@H]3CC=C4c5sc(-c6ccc(OC)cc6)nc5CC[C@]4(C)[C@H]3CC[C@@]21C`: the growth is 97.9%.

Turning to `C#C[C@]1(O)CC[C@H]2[C@@H]3CC=C4c5sc(Nc6cc(OC)ccc6OC)nc5CC[C@]4(C)[C@H]3CC[C@@]21C`, the growth was 64.3%.

With `O=C(Nc1cccc(-c2nc(-c3ccc(NC(=O)c4cccnc4)cc3Cl)no2)c1)Nc1ccc(NC(=O)C2CC2)c(C(F)(F)F)c1`, the growth is -74.1% (active).

As to `O=C(Nc1ccc(-c2nc(-c3cccc(O)c3)c(-c3ccnc(Br)c3)[nH]2)cc1)c1ccccc1`, the growth was 35%.

Take `COc1ccccc1N1CCN(C2=NN=C(c3cccc(Cl)c3)c3ccccc3C2)CC1`: the growth was 38.6%.
